Screen size: about 340,000 compounds; about 3,300 (0.97%) were called active.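 Rule for the calls: active = inhibition above the mean over all tested compounds plus 3 SD (cut at about 30% in these data); inactive = the rest.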 The list comes from a sample in which actives are over-represented; it also holds similar structures and randomly drawn compounds.
target: Platelet-activating factor acetylhydrolase 2, cytoplasmic (Homo sapiens) (UniProt Q99487); experiment: inhibition of cytoplasmic PAF acetylhydrolase 2 – biochemical, fluorescence polarization, human, primary screen (AID 492956); conditions: recombinant PAFAH2, FP-rhodamine activity probe, at 3.39 µM, active compounds read high;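 note: inhibitors block probe labeling of enzyme so polarization drops; 0% = enzyme with DMSO and 100% = wells lacking PAFAH2 protein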

inhibition, active:
O=C(COC(=O)C12CC3CC(CC(O)(C3)C1)C2)NC12CC3CC(CC(C3)C1)C2 75.8%, O=C(COC(=O)c1cccc(Cl)c1)NC1CCCCCCC1 82.5%, CCCCN1Cc2c(nc3cc(-c4ccccc4)[nH]n3c2=O)C1=O 40.2%, CCc1c(SCCC(=O)O)nc2ccccc2c1C 33%, Cc1cccc(/C=N/NC(=O)CNc2cccc3ccccc23)n1 47.5%, CCC(C)c1ccc(NC(=O)COC(=O)C2CCCC2)cc1 (configuration not stated) 46.3%, O=C(OCc1cn(-c2ccc(Cl)c(Cl)c2)nn1)c1ccccc1Cl 44.2%, CCOc1ncccc1C(=O)OCC(=O)Nc1cccc(S(=O)(=O)N2CCCCCC2)c1 60%, CCC(C)(C)c1ccc(Oc2ccc(NC(=O)COC(=O)C3=COCCO3)cc2)cc1 55.4%, COCCNC(=O)Nc1ccc2nc(-c3ccco3)c(-c3ccco3)nc2c1 35.8%, O=C(COC(=O)/C=C/c1cccs1)NC1CCCCC1 80.5%, O=C(COC(=O)c1ccc([N+](=O)[O-])o1)NC12CC3CC(CC(C3)C1)C2 59.8%

inhibition, inactive:
O=C(OCc1ccccc1F)c1ccc2c(c1)OCCO2 14.7%, CSc1nc(-c2ccco2)nn1C(=O)c1ccccc1Cl 0.54%, Cc1ccc(-c2nn(-c3ccc(F)cc3)cc2C(=O)NCC(c2cccs2)N2CCOCC2)cc1 (configuration not stated) 3.21%, O=C(CO/N=C/c1ccccc1OC(F)F)NC1CCCC1 4.52%, CC1=C(C)CC(C(=O)NNC(=O)c2ccccc2O)C(C(=O)O)C1 (configuration not stated) -2.13%, Cc1cc(=O)oc2c3c(cc(OCC(=O)N[C@H](C(=O)O)c4ccccc4)c12)OC(C)(C)CC3 18.3%, O=C(COC(=O)CNS(=O)(=O)c1ccccc1)NC12CC3CC(CC(C3)C1)C2 1.43%, COCC1CCCN(C(=O)c2ccc3oc(C(C)C)nc3c2)C1 (configuration not stated) 2.06%, O=C(COC(=O)c1ccc(O)cc1O)NNC(=O)c1cccs1 6.29%, O=C(COC(=O)CCc1ccc(S(=O)(=O)N2CCOCC2)cc1)Nc1cccc(Cl)c1 0.83%, CCOC(=O)C(=CNNc1ccsc1C(=O)OC)C(=O)OCC -1.37%, O=C(COc1ccc(Cl)cc1)Nc1ccccc1CO 0.9%, Cc1ccc(OCC(=O)Nc2ccccc2Sc2ccc(Cl)cc2)c([N+](=O)[O-])n1 0.47%, CCOc1ccc(NC(=O)COc2ccc(C(=O)NC3CCCc4ccccc43)cc2OC)cc1 (configuration not stated) -2.16%, CC(C)CNC(=O)COC(=O)c1ccccc1OCC(=O)Nc1ccc(Br)cc1 -2.18%, COC(CCN(C)C)(c1ccccc1)c1ccccc1 3.5%, O=C(Oc1cccc(C(=S)N2CCOCC2)c1)c1cccc(Cl)c1 5.91%, Cc1c2cnn(CC(=O)NCCCN3CC(C)CC(C)C3)c(=O)c2c(C)n1Cc1ccc(Cl)cc1 (configuration not stated) 5.22%, C=CCN(CC=C)C(=O)COC(=O)c1n[nH]c2ccccc12 3.36%, CC(=O)Nc1ccccc1OC(=O)N1CCOCC1 7.14%, CCC(C)NC(=O)C1CCCN(C(=O)NC2CCCCC2)C1 (configuration not stated) 10.5%, CSc1ncc(C(=O)NCCCc2ccccc2)c(C)n1 -6.77%, CC1=C(C(=O)OC2CCCCC2)C(c2ccccc2F)NC(=O)N1 (configuration not stated) -4.88%, CN1CCC(OC(=O)COc2ccc(Cl)cc2Cl)CC1 -2.95%, CC(C)(C)NC(=O)c1cccc(NC(=O)Cc2ccc(Br)cc2)c1 -0.14%, CN(C(=O)c1c(Cl)cnn1C)C12CC3CC(CC(C3)C1)C2 1.24%, Cc1ccc(NC(=O)CN(C)S(=O)(=O)c2cnc[nH]2)cc1C 4.95%, Cc1ccc(S(=O)(=O)N2CCN(CC(=O)N/N=C/c3cc([N+](=O)[O-])ccc3Cl)CC2)cc1 -3.59%, COc1ccc(COC(=O)c2ccc(Cl)c(S(=O)(=O)N3CCOCC3)c2)cc1F 8%, O=C(COC(=O)CNC(=O)C1CCCCC1)Nc1cccc(F)c1 -0.43%, O=C(COc1ccc(S(=O)(=O)N2CCCCC2)cc1)NCc1ccccn1 9.09%, O=C(COC(=O)c1ncc(Cl)c(Cl)c1Cl)NCc1ccccc1 -0.64%, COc1ccc(Nc2nc(N)nc(CSC(=S)N3CCC(C)CC3)n2)cc1 5.5%, CN(C)S(=O)(=O)c1cccc(NC(=O)COc2ccc3ccccc3c2)c1 -8.6%, CN(C)S(=O)(=O)c1ccc(NC(=O)COC(=O)c2n[nH]c3ccccc23)cc1 -1.53%, O=C(O)CC(c1ccccc1F)N1Cc2ccccc2C1=O (configuration not stated) 3.09%, COc1cc(/C=C/C(=O)OCC(=O)NC(=O)NCc2ccccc2)ccc1OCC#N -1.43%, O=S(=O)(NCc1ccccc1Br)c1ccccc1Br 3.56%, Cc1nc([N+](=O)[O-])nn1C12CC3CC(CC(Br)(C3)C1)C2 4.57%, C/C(=N/Nc1nc(-c2ccccc2)c(CC(=O)O)s1)c1ccccc1 0.51%, O=C(NCCC(=O)N1O[C@@H]2C=C[C@H]1C2)OCC1c2ccccc2-c2ccccc21 2.94%, Cc1cc(C(=O)CCC(=O)NNC(=O)c2ccccc2O)c(C)s1 7.6%, O=C(O)CSc1nccc2ccccc12 2.03%, COc1ccc(C(C)C)cc1S(=O)(=O)Nc1ncn[nH]1 -3.51%, CC1CCc2c(c3ccccc3[nH]c2=O)O1 (configuration not stated) -0.64%

Reference: PubChem BioAssay AID492956 (The Scripps Research Institute Molecular Screening Center, 2010)
